Most compounds without a hit are left out; they make up all but 2.5% or so of the library.
RAD52 anneal inh – blocks human RAD52 DNA annealing; actives 0.46% (n = 360,000); recombinant RAD52 DNA annealing, FRET fluorescence; inhibition, % at 18.7 µM; AID 651710;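 active = every replicate showing at least 50% inhibition; inconclusive = mean inhibition at least 50% but not in every replicate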
Target sequence (P43351 whole entry, looked up): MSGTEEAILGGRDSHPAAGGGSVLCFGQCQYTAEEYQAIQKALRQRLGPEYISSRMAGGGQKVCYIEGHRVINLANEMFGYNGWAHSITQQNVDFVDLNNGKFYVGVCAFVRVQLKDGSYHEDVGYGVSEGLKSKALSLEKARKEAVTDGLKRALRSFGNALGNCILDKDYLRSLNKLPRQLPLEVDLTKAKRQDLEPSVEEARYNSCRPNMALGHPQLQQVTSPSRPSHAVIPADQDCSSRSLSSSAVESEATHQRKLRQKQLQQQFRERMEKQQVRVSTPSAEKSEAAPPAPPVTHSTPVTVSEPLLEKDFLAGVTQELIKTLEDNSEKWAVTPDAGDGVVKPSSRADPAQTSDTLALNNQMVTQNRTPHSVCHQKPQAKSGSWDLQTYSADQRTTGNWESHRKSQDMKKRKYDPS
rRNA inh HTS – selective bacterial rRNA inhibition in E. coli; E. coli WT GFP vs humanized-ribosome RFP mutants, fluorescence, 24 h; active compounds read low; DMSO median 0, no signal -100; GFP signal change (wild-type ribosome), % (concentration not given with the values); actives 1.6% (n = 350,000);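 active = significant combined selectivity score with lowered wild-type GFP, culture density cut under 30%, mutant RFP and density less affected; inactive = any of these conditions unmet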
Casp6 inh – blocks human caspase-6 cleavage activity; actives 0.53% (n = 350,000); inhibition, % at 12.5 µM; AID 686996; P55212; purified caspase-6, Z-VEID-R110 cleavage fluorescence;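 active = mean inhibition across replicates at least about 35%, with every replicate also reaching that limit, limit read from the data; inconclusive = only one of the two criteria met; inactive = neither criterion met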;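 note: 0% = median of neutral control wells and 100% = no fluorescence left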
NSD2 inh – NSD2 (human) methyltransferase inhibition. NSD2 peptide methylation, AlphaScreen, 120 min. inhibition, % at 12.5 µM. actives 0.54% (n = 310,000). AID 743445; in the data active = inhibition above about 50%
AF4-AF9 inh – inhibitors of human MLL-AF4/AF9 interaction | AID 651704 | inhibition, % at 10 µM | AlphaScreen, biotin-AF4 peptide binding to FLAG-AF9 | actives 0.47% (n = 350,000);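 active = every replicate reaching a set inhibition limit, whatever the replicate mean, cut at about 25% in these data; inconclusive = mean inhibition reaches that limit but some replicates miss it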;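 note: 0% = plate neutral control median and 100% = total signal loss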
RAD52 DNA ctr – counter-screen for RAD52 inhibitors: DNA binding compounds | shares compounds with RAD52 anneal inh | Salmon sperm DNA/acridine orange FP displacement | AC50, µM | actives 8% (n = 1,000) | AID 652128;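 active = fitted half-maximal concentration for signal loss at or below twice the highest dose tested, in every separate run, actives reach about 64 µM in these data; inconclusive = runs disagree, or flat partial signal loss, or poor fit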
An asterisk follows results filed as active; ! = a repeat was not active.

COc1ccc(-c2oc3ncnc(NCCCN(C)C)c3c2-c2ccc(OC)cc2)cc1 was read as RAD52 anneal inh 85.3*, rRNA inh HTS -19.6, Casp6 inh -2.1, NSD2 inh 6.8, AF4-AF9 inh inconclusive and RAD52 DNA ctr inactive.
`CCCCCc1ccc(OCCCC[n+]2cccc(C)c2)c(CCCCC)c1` gave RAD52 anneal inh 76.3*, rRNA inh HTS -50.5, Casp6 inh -41.3, NSD2 inh -2.8, AF4-AF9 inh inconclusive and RAD52 DNA ctr inactive.
Screening CN1CCc2cccc3c2[C@H]1Cc1ccc(O)c(O)c1-3 returned RAD52 anneal inh 90.3*!, rRNA inh HTS -4.6, Casp6 inh 2.2, AF4-AF9 inh 29.3*! and RAD52 DNA ctr inactive.
`O=c1c2c(-c3ccccc3)csc2nc2c3ccccc3c(NCCN3CCOCC3)nn12` gave RAD52 anneal inh 87.1*, rRNA inh HTS -55.6, Casp6 inh -26.9, NSD2 inh -23.5, AF4-AF9 inh 12.3 and RAD52 DNA ctr inactive.
For CSc1ccc2c(c1)N(CCC1CCCCN1C)c1ccccc1S2 (centres undefined) the results were RAD52 anneal inh 51.1*, Casp6 inh 1.9, AF4-AF9 inh 38.5* and RAD52 DNA ctr inactive.
Cc1ccc(-c2nc(C(=O)NCCCN3CCOCC3)cc3c2[nH]c2ccccc23)cc1 was read as RAD52 anneal inh 94.3*, Casp6 inh -3.2, AF4-AF9 inh 15.0 and RAD52 DNA ctr inactive.
`C[C@H]1CN([C@@H](C)CO)C(=O)c2cc(Br)cnc2O[C@@H]1CN(C)C(=O)C1CCCCC1` gave RAD52 anneal inh 11.6, rRNA inh HTS -1.3, Casp6 inh -0.6 and AF4-AF9 inh 0.0.
Screening C/C=C/c1ccc([C@@H]2[C@H](CO)N(C(C)=O)C23CN(C(=O)c2ccc(F)cc2)C3)cc1 returned RAD52 anneal inh -26.8, rRNA inh HTS 0.7, Casp6 inh 6.4 and AF4-AF9 inh -1.6.
Nc1cc(N)cc(C(=O)c2ccccc2)c1 was read as RAD52 anneal inh 89.1*, rRNA inh HTS 7.3, Casp6 inh 36.4*, NSD2 inh 44.5, AF4-AF9 inh 8.7 and RAD52 DNA ctr inactive.
O=C(/C=C/c1ccccc1)CCN1CCOCC1 was read as RAD52 anneal inh -2.1, rRNA inh HTS 22.1, Casp6 inh -2.2, NSD2 inh 2.0 and AF4-AF9 inh -5.5.
Screening O=C(NCCc1ccccc1)C(=O)c1c[nH]c2ccccc12 returned RAD52 anneal inh 6.2, rRNA inh HTS -8.4, Casp6 inh 1.0, NSD2 inh 1.7 and AF4-AF9 inh 1.6.
Screening CN1CCN(CC(=O)Nc2nc(-c3c[nH]c4ccccc34)cs2)CC1 returned RAD52 anneal inh 95.5*, rRNA inh HTS -2.5, Casp6 inh -46.8, NSD2 inh 30.3, AF4-AF9 inh inconclusive and RAD52 DNA ctr inactive.
`C[C@H]1CN([C@@H](C)CO)C(=O)Cc2cc(NC(=O)Cn3cnnn3)ccc2O[C@@H]1CN(C)S(=O)(=O)c1cccs1` gave RAD52 anneal inh -0.4, rRNA inh HTS -0.6, Casp6 inh 0.2 and AF4-AF9 inh 0.2.
`O=C(Nc1ccc(F)cc1)c1cccnc1N1CCCCC1` gave RAD52 anneal inh -0.1, rRNA inh HTS 6.2, Casp6 inh -1.1, NSD2 inh 2.1 and AF4-AF9 inh 5.0.
For CCCNC(=O)N1CCC2(CC1)CN(C(=O)c1cccnc1)[C@H](CO)c1[nH]c3cc(OC)ccc3c12 the results were rRNA inh HTS 0.7 and AF4-AF9 inh -0.2.
COc1cc2ccccc2cc1C(=O)N(CCN(C)C)c1nc2ccc(Br)cc2s1 was read as RAD52 anneal inh 50.8*, rRNA inh HTS -7.5, Casp6 inh -3.8, NSD2 inh -3.3, AF4-AF9 inh 23.0 and RAD52 DNA ctr inactive.
Screening C[C@@H]1CN([C@H](C)CO)S(=O)(=O)c2ccc(C3=CCCC3)cc2O[C@@H]1CN(C)Cc1cncnc1 returned RAD52 anneal inh 8.3, rRNA inh HTS 0.9, Casp6 inh -1.5 and AF4-AF9 inh -0.1.
For COc1ccc(-c2ccc(C3[C@H]4CNC[C@@H]3N4C(=O)Nc3ccc(F)cc3)cc2)cc1 (some centres undefined) the results were RAD52 anneal inh -71.4, rRNA inh HTS -50.4, Casp6 inh 2.0 and AF4-AF9 inh 7.2.
`CCCNc1nc2ccccc2n2c(C)nnc12` gave RAD52 anneal inh 73.3*, rRNA inh HTS 3.7, Casp6 inh -63.3, NSD2 inh -2.1, AF4-AF9 inh -0.3 and RAD52 DNA ctr inactive.
CCCCCc1cc(=O)oc2c(C(CCN(CC)CC)c3ccc(N(C)C)cc3)c(OC)cc(OC)c12 (centres undefined) was read as RAD52 anneal inh 59.7*, rRNA inh HTS -48.1, Casp6 inh -1.7, AF4-AF9 inh 51.8* and RAD52 DNA ctr inactive.
`CCCCCc1ccc(OCCCC[n+]2ccc(C)cc2)c(CCCCC)c1` gave RAD52 anneal inh 65.6*, rRNA inh HTS -61.4, Casp6 inh -30.2, NSD2 inh 3.0, AF4-AF9 inh inconclusive and RAD52 DNA ctr inactive.
Cc1ccccc1-c1cnc2c(c1)C(=O)N([C@@H](C)CO)C[C@@H](C)[C@@H](CN(C)Cc1ccncc1)O2 was read as RAD52 anneal inh 8.4, rRNA inh HTS -2.2, Casp6 inh -2.2 and AF4-AF9 inh -3.5.
`COc1ccc2c(c1)c[n+](C)c1c3cc(OC)c(OC)cc3ccc21` gave RAD52 anneal inh 108.9*, rRNA inh HTS -2.5, Casp6 inh -6.7, NSD2 inh 40.2, AF4-AF9 inh 2.8 and RAD52 DNA ctr 36.2µM*.
For C[C@@H]1CCCCO[C@@H](CN(C)Cc2ccccc2)[C@H](C)CN([C@@H](C)CO)C(=O)c2cc(NS(=O)(=O)c3ccc(Cl)cc3)ccc2O1 the results were RAD52 anneal inh -1.0, rRNA inh HTS 6.5, Casp6 inh 1.7 and AF4-AF9 inh -1.4.
For C[C@@H]1COCn2nncc2CC[C@@H](Cc2ccccc2)C(=O)N1 the results were rRNA inh HTS 5.6.
Screening Cc1cc(C)c2nc(N(CCN(C)C)C(=O)c3ccc4ccccc4c3)sc2c1 returned RAD52 anneal inh -17.6, rRNA inh HTS -3.9, Casp6 inh -3.2, NSD2 inh -4.2 and AF4-AF9 inh 0.3.
CCN(CCN(C)C)C(=O)c1ccc2c(c1NCCO)C(=O)c1ccccc1C2=O was read as RAD52 anneal inh 57.7*, rRNA inh HTS -32.8, Casp6 inh 2.9, NSD2 inh 22.8, AF4-AF9 inh 17.1 and RAD52 DNA ctr 58.2µM*.
`COc1ccc(C(=O)NCc2cc(C)nc3ccccc23)cc1OC` gave RAD52 anneal inh 1.7, rRNA inh HTS -3.9, Casp6 inh 3.6, NSD2 inh -7.3 and AF4-AF9 inh -0.9.
`CCN1CCN(Cc2ccc(NC(=O)c3cccc(-c4ccc5nc(NC(=O)C6CC6)sc5n4)c3)cc2C(F)(F)F)CC1` gave RAD52 anneal inh 66.6*, rRNA inh HTS -42.4, Casp6 inh -7.9, AF4-AF9 inh 10.4 and RAD52 DNA ctr inactive.

Screens: PubChem, Broad Institute
